The inhibition is the change of the read-out against control, counted positive when it falls.

The values that follow come from PubChem BioAssay.

The source made the active and inactive calls.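 How the source made its calls, unless noted: active means fluorescence slope higher than the sample average by over 3 SD (cut at about -0.22 in these data, passing the limit was not always enough); inactive means the rest.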

Assay [1] can be described thus: inhibitors of TNFa-induced NFkB p65 translocation, primary screen, imaging, HUVEC, MLSMR starter and 10KST1 sets (AID 438;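 active means inhibition above 20% together with a positive visual image hit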;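 further: compound added about 3h40 before a 20 min TNFalpha stimulation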;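 on inhibition: signal is the nuclear over cytoplasmic p65 intensity ratio per well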). Particulars: HUVEC TNFa-induced p65 nuclear translocation; cell count: measured here: nuclei count (cytotoxicity indicator), at 2.08 µM unless noted; inhibition: at 2 µM, stronger effect = higher value unless noted.
Assay [2] can be described thus: inhibitors of E-selectin induction by TNFa, primary screen, imaging, HUVEC, immunofluorescence, MLSMR starter and 10KST1 sets (AID 487;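 active means visually confirmed hit in the image check and inhibition above 20%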;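 on inhibition: signal is fraction of cell area covered by stained E-selectin grains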;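 on nuclei count: 100% = median nuclei count of all wells on the same plate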). Particulars: HUVEC TNFalpha-induced E-selectin immunofluorescence imaging, at 2 µM; inhibition: stronger effect = higher value; nuclei count: measured here: cell number, toxicity.
Assay [3] in a line: DUSP6 inhibitors restoring Erk phosphorylation by chemical complementation, primary imaging in DUSP6-transfected HeLa (AID 609;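 active means compounds giving at least 50% inhibition in the cell-based MKP-3 phosphatase rescue imaging test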;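 on inhibition: phospho-Erk level distribution per well compared with pooled transfected vehicle control wells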). The settings on record: HeLa MKP-3 transfected, phospho-Erk imaging KS statistic, at 10 µM.
For assay [4], the target named is Dual specificity protein phosphatase 6 (Homo sapiens) (UniProt Q16828). The assay is described as above. Particulars: HeLa MKP-3 transfected, phospho-Erk imaging KS statistic, at 10 µM, stronger effect = higher value.
Chain of Dual specificity protein phosphatase 6 (Homo sapiens) (Q16828 whole entry, looked up): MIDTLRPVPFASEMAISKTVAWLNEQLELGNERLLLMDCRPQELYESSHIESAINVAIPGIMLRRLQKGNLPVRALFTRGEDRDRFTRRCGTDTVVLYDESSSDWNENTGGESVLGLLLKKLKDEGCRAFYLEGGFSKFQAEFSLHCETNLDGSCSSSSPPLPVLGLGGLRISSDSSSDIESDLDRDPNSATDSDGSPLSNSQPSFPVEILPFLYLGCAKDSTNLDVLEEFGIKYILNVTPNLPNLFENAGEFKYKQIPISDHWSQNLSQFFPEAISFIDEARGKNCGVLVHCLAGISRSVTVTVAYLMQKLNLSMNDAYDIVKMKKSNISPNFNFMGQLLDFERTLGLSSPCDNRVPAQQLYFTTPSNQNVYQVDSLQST
Assay [5] concerns the target Voltage-gated potassium channel subunit beta-2 (Rattus norvegicus) (UniProt P62483). Put plainly: KvBeta enzyme negative modulators, primary screen, biochemical, NADPH fluorescence (AID 622).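 Further: slope of raw intensity against log time taken from 70 to 1610 s.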 Particulars: recombinant KvBeta, 4-cyanobenzaldehyde reduction, at 10 µM, stronger effect = higher value.
For assay [6] the target is unchanged. Put plainly: KvBeta positive modulators, primary screen, biochemical, NADPH fluorescence (AID 623;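 active means NADPH fluorescence slope more negative than the mean of all samples by about 3 SD, 99.7% confidence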;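 further: fluorescence intensity change per second fitted from 20 to 320 s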). The settings on record: Recombinant KvBeta, NADPH fluorescence decrease slope, 10 min; at 10 µM; stronger effect = lower value.
Assay [7] has as its target Muscarinic acetylcholine receptor M4 (Homo sapiens) (UniProt P08173). As to the kind of experiment: compounds altering M4/GIRK thallium flux, either direction, primary screen, M4 allosteric agonist project, cell-based, HEK293 M4/GIRK, BTC-AM (AID 625;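 active means fluorescence slope after compound addition differing from the mean of all tested samples at 99.7% confidence, mostly higher but some lower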;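 further: thallium influx through GIRK channels coupled to M4 in HEK293 cells with BTC-AM dye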). The settings on record: at 10 µM, actives lie on both sides.
A short description of assay [8]: inhibitors of larval lipid processing in zebrafish, primary screen, whole organism, PED6 fluorescence, gall bladder and intestine (AID 686;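 active means a full or partial loss of lipid-probe fluorescence in the fish gall bladder, intestine or both, judged by eye; inactive means no fluorescence loss, or compound toxic to the fish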;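 further: larvae 5 to 7 days old with five fish per well; signal comes from phospholipase A2 cleavage of quenched PED6 carried via bile; overnight exposure to compound and PED6 before scoring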). Particulars: Zebrafish larvae PED6 lipid processing, fluorescence scoring.
A short description of assay [9]: inhibitors of Chlamydomonas gravitaxis, primary screen, whole organism, Chlamydomonas reinhardtii, WT vs cilia-less mutant, absorbance, 96-well (AID 463189;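 active means inhibition at or above 50% relative to wild type and mutant plate controls; inactive means inhibition below 50%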;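 further: 0% = wild type cc124 cells in DMSO and 100% = ciliumless bld1 mutant cells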). Particulars: OD600 absorbance, 2 days, at 10 µM, stronger effect = higher value.
Assay [10] can be described thus: inhibitors of mutant huntingtin aggregation, primary screen, imaging, exon1htt(103Q)mCFP cells, high-content imaging (AID 483;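 active means visual image review flags a hit and inhibition of aggregation exceeds 20%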;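 further: compound exposure lasted 3 days before fixation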;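 on nuclei count: percent of the per-plate median nuclei count of sample wells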). Particulars: exon1htt(103Q)mCFP cell line, aggregate imaging, at 2 µM; inhibition of aggregation: stronger effect = higher value; nuclei count: measured here: cell count, toxicity.
The target in assay [11] is Alpha-2C adrenergic receptor (Homo sapiens) (UniProt P18825). Put plainly: modulators of alpha2C/GIRK thallium flux, primary screen, cell-based, HEK293 alpha2C/GIRK1/2 (AID 624;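 active means fluorescence slope after compound addition differing from the mean of all screened samples at 99.7% confidence, in either direction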;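 further: slope of fluorescence ratio to pre-addition baseline per second over 15 to 24 s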). Particulars: thallium flux BTC fluorescence, at 10 µM, actives lie on both sides.
Chain of Alpha-2C adrenergic receptor (Homo sapiens) (P18825 whole entry, looked up): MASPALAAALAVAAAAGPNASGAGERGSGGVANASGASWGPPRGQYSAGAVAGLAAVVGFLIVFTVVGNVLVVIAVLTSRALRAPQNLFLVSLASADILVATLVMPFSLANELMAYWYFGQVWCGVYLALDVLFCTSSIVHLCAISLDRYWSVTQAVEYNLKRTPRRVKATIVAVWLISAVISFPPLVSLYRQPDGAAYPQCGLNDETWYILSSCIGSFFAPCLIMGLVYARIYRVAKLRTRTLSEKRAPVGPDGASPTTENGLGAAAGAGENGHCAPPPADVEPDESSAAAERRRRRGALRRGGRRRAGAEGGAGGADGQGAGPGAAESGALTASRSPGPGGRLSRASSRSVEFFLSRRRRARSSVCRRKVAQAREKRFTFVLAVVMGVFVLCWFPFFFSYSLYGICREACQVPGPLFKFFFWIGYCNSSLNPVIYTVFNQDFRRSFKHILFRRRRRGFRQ
Assay [12] can be described thus: inhibitors of Sendai virus-induced IRF3 signaling, primary screen, TLR/RLR signaling modifier project, cell-based, Sendai virus stimulus, luciferase, 10K MLSCN set (AID 602276;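 active means inhibition at or above 50% at 10 µM; inactive means inhibition below 50%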;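 further: firefly luciferase from ISG56 promoter only with Renilla not read in this screen; 0% = Sendai virus plus DMSO and 100% = medium plus DMSO without virus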). Particulars: HEK293 RL24 IRF3 luciferase reporter, at 10 µM, stronger effect = higher value. In general terms: A reporter such as luciferase makes a cellular process visible.
A short description of assay [13]: inhibitors of poly I:C-induced TLR3 signaling, primary screen, cell-based, poly I:C stimulus, luciferase, 10K MLSCN set (AID 602277;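 active means inhibition of the reporter signal at or above 50%; inactive means inhibition below 50%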). The settings on record: HEK293-TLR3 RL24 IRF3 luciferase reporter, at 10 µM, stronger effect = higher value.
[14] abbreviates: measured here: cell density z-score.
Where [15] appears, read: measured here: nuclear c-Myc green intensity z-score.
Setting [16] is: measured here: nuclear pErk red intensity z-score, stronger effect = higher value.

Chain of Voltage-gated potassium channel subunit beta-2 (Rattus norvegicus) (P62483 whole entry, looked up): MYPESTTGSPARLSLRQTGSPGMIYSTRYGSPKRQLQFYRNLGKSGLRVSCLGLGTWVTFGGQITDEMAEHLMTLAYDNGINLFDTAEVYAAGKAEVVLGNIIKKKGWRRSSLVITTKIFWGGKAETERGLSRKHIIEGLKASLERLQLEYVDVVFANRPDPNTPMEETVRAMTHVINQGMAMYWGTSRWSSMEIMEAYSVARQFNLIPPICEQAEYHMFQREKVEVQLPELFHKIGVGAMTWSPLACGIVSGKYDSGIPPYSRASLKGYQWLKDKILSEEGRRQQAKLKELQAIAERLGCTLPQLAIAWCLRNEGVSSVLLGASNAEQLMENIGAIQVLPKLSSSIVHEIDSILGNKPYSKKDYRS
Chain of Muscarinic acetylcholine receptor M4 (Homo sapiens) (P08173 whole entry, looked up): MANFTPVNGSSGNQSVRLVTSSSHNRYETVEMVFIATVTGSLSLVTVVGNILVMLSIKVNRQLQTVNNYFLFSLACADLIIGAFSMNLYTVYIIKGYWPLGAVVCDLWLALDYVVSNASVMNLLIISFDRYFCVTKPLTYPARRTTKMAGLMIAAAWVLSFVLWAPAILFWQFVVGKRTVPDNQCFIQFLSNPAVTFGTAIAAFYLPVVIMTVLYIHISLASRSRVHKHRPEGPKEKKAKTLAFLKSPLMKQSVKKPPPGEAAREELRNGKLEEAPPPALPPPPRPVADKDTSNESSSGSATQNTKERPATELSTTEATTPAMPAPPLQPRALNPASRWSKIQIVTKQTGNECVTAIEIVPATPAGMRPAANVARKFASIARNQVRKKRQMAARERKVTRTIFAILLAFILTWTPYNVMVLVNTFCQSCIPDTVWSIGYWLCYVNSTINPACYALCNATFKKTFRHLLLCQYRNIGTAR

In assay [1], `C=CCOC(=O)C1=C(C)OC(N)=C(C#N)[C@@]12C(=O)N(CC(N)=O)c1ccccc12` came in with a cell count of 473. Further, the inhibition in assay [1] was -1.4% (inactive); in [2], -499% (inactive); in [4] it was 2.71% (inactive); in [9], 1.7% (inactive). Moreover, in [2], the nuclei count is 193%. Further, the z-score in [3] (setting [14]) is 0.623; in assay [3] (setting [15]) it was -0.273; in [3] (setting [16]) it was 0.824. The figures for the fluorescence slope in assay [5] and in assay [7] were -0.441 (inactive) and 0.00506 (inactive), respectively. In addition, the NADPH fluorescence slope in assay [6] was -5.7e-05 (inactive). Moreover, the molecule was called inactive in assay [8].
`NCC1(c2ccc3c(c2)OCCO3)CCCC1` came in with a cell count in assay [1] of 634. Further, the inhibition in assay [1] was 8.6% (inactive); in [2] it was -19.9% (inactive); in [4], -13.3% (inactive); in assay [9] it was -6.44% (inactive). This molecule displayed a nuclei count in assay [2] of 120%. In addition, the values for the z-score in assay [3] (setting [14]), in assay [3] (setting [15]) and in assay [3] (setting [16]) were -0.692, -0.463 and 0.187, respectively. For the same molecule, the fluorescence slope is -0.453 (inactive) in [5] and 0.0056 (inactive) in assay [7]. Besides, in assay [6], the NADPH fluorescence slope is -2.2e-05 (inactive). Further, in assay [8], the call was inactive.
`CCCCc1nc(N2CCNCC2)c(C#N)c2c1CSC(C)(C)C2` returned a cell count in assay [1] of 519. Further, the inhibition is -12.8% (inactive) in assay [1], -143% (inactive) in assay [2], 7.42% (inactive) in assay [4] and 55.2% (active) in assay [9]. In assay [2], the nuclei count was found to be 135%. Moreover, the z-score in assay [3] (setting [14]) was 0.415; in assay [3] (setting [15]) it was -0.261; in assay [3] (setting [16]), 0.643. The fluorescence slope is -0.49 (inactive) in [5] and 0.00482 (inactive) in assay [7]. The NADPH fluorescence slope in [6] is -0.000122 (inactive). In addition, the call in assay [8] was inactive.
In assay [1], `CCCCNC(=O)Nc1ccc(C(O)(C(=O)OC)C(F)(F)F)cc1` (configuration not stated) yielded a cell count of 632. Also, the inhibition in assay [1] is -8.8% (inactive); in assay [2] it was 7.1% (inactive); in [4] it was 18.4% (inactive); in assay [9] it was 8.19% (inactive). The molecule further came in with a nuclei count in assay [2] of 154%. Moreover, the z-score in assay [3] (setting [14]) was 0.744; in assay [3] (setting [15]) it was -1.2; in assay [3] (setting [16]) it was 0.72. For the same molecule, the fluorescence slope is -0.482 (inactive) in [5] and 0.00513 (inactive) in assay [7]. Moreover, the NADPH fluorescence slope in assay [6] was -4.8e-05 (inactive). Further, in assay [8], the result was inactive.
In the case of `CN1CCc2c(c(N3CCCCC3)nc3n[nH]c(N)c23)C1`, the cell count in [1] is 496. The inhibition in [1] was -17.1% (inactive); in assay [2] it was -154% (inactive); in assay [4], 21.4% (inactive); in assay [9] it was -3.54% (inactive). This molecule returned a nuclei count in assay [2] of 127%. For the same molecule, the figures for the z-score in assay [3] (setting [14]), in assay [3] (setting [15]) and in assay [3] (setting [16]) were 1.06, -1.56 and 0.455, respectively. The fluorescence slope was -0.463 (inactive) in [5] and 0.00409 (inactive) in [7]. Moreover, the NADPH fluorescence slope in assay [6] was -8.3e-05 (inactive). The result in assay [8] was inactive.
In [1], `CCc1ccc(OCCCN=C(C)c2c(O)n(C)c(=O)n(C)c2=O)cc1` yielded a cell count of 627. For the same molecule, the inhibition was 0.2% (inactive) in [1], 23.8% (inactive) in [2], 11.6% (inactive) in assay [12] and 14.8% (inactive) in [13]. In [10], the inhibition of aggregation was -0.8% (inactive). Further, the nuclei count was 84.3% in assay [10] and 95.1% in [2]. Further, the fluorescence slope in assay [5] was -0.385 (inactive). Besides, the NADPH fluorescence slope in [6] is 2.2e-06 (inactive). The slope in [11] is 0.00351 (inactive).
`CC(=NCc1ccc2c(c1)OCO2)c1c(O)n(C)c(=O)n(C)c1=O` came in with a cell count in [1] of 629. Besides, the inhibition in assay [1] is -10.8% (inactive); in [2], 5.3% (inactive); in assay [12], 20.7% (inactive); in assay [13], 25.9% (inactive). Besides, the inhibition of aggregation in [10] was 0.7% (inactive). Further, the nuclei count came to 94.1% in assay [10] and 97.5% in [2]. Moreover, the fluorescence slope in assay [5] was -0.409 (inactive). The NADPH fluorescence slope in assay [6] is 1.3e-05 (inactive). For the same molecule, the slope in [11] was 0.00333 (inactive).
